# Measurements: the supplement of paper PMC9135407
# “And” between values parts separate entries of the source, which are not always exact repeats. Equal values may be shown once. Where a name gives a salt, the structure may show the parent alone. In all, about 5,800 compounds went through this assay and about 620 (11%) showed activity. Many of the other results were omitted from the sample, so actives are more common in it than they were. Unmarked numbers belong to inactive results.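 How the source made its calls: active = score above a cut-off or among the top three wells of a plate; in these data no inactive exceeds 0.85.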
# System: primary human hepatic stellate cells (donor 1)
# Assay: scaled lipid accumulation score (0 = DMSO-like, 1 = nortriptyline-like); higher = stronger HSC inactivation (lipid re-accumulation), active = hit call of the paper
# Conditions: 48 h
# [1] = library stock concentration: 1 mM
# [2] = library stock concentration: 10 mM
# [3] = library stock concentration: 3.33 mM
# [4] = library stock concentration: 80 uM
# [5] = library stock concentration: 400 uM
# [6] = library stock concentration: 2 mM
compound,measurement,setting,value
CC(=O)N[C@@H](CSC/C=C(\C)CCC=C(C)C)C(=O)O [N-Acetyl-S-geranyl-L-cysteine],scaled lipid accumulation score,[1],≤ -0.021
CCC(=O)O[C@H]1CC[C@H]2[C@@H]3CCc4cc(O)ccc4[C@H]3CC[C@]12C [Estradiol propionate],scaled lipid accumulation score,library stock concentration: 6.1 mM,0.254
same,scaled lipid accumulation score,[2],0.443
O=C1OC2(c3ccc(O)cc3Oc3cc(OS(=O)(=O)c4c(F)c(F)c(F)c(F)c4F)ccc32)c2ccccc21 (stereo not drawn) [Pentafluorobenzenesulfonyl fluorescein],scaled lipid accumulation score,[1],≤ 0
CO[C@H]1C[C@@H]2CC[C@@H](C)[C@@](O)(O2)C(=O)C(=O)N2CCCC[C@H]2C(=O)O[C@H]([C@H](C)C[C@@H]2CC[C@@H](OC(=O)C(C)(CO)CO)[C@H](OC)C2)CC(=O)[C@H](C)/C=C(\C)[C@@H](O)[C@@H](OC)C(=O)[C@H](C)C[C@H](C)/C=C/C=C/C=C/1C,scaled lipid accumulation score,[3],0.032
same,scaled lipid accumulation score,[2],0.094
CN1CCN(C2CCN(C(=O)Nc3cc(Oc4ccc(NC(=O)C5(C(=O)Nc6ccc(F)cc6)CC5)c(F)c4)ccn3)CC2)CC1 [Golvatinib (E7050)] [listing 1 of 2 here],scaled lipid accumulation score,[2],0.429
CN1CCN(C2CCN(C(=O)Nc3cc(Oc4ccc(NC(=O)C5(C(=O)Nc6ccc(F)cc6)CC5)c(F)c4)ccn3)CC2)CC1 [Golvatinib (E7050)] [listing 2 of 2 here],scaled lipid accumulation score,[3],0.979 (active)
CC/C=C\C/C=C\C/C=C\C/C=C\C/C=C\C/C=C\CCC(=O)NCCO [Docosahexaenoyl Ethanolamide],scaled lipid accumulation score,[1],0.03
COc1cc(OC2CCN(C)CC2)ccc1Nc1ncc2c(n1)n(C1CCCC1)c(=O)n2C [listing 1 of 2 here],scaled lipid accumulation score,[2],1.06 (active)
COc1cc(N2CCC(N3CCN(C)CC3)CC2)ccc1Nc1ncnc(Nc2ccccc2S(=O)(=O)C(C)C)n1,scaled lipid accumulation score,[4],≤ 0
same,scaled lipid accumulation score,[5],0.045
same,scaled lipid accumulation score,[6],0.433
same,scaled lipid accumulation score,[2],0.819
COc1cc(OC2CCN(C)CC2)ccc1Nc1ncc2c(n1)n(C1CCCC1)c(=O)n2C [listing 2 of 2 here],scaled lipid accumulation score,[3],0.441
C[C@H](C(=O)O)c1ccc(-c2ccccc2)c(F)c1 [(S)-Flurbiprofen],scaled lipid accumulation score,[1],0.003
Cl.Nc1ccc(C(=O)Nc2cccc(-c3nc(N4CCOCC4)c4oc5ncccc5c4n3)c2)cn1,scaled lipid accumulation score,[6],1.74 (active)
same,scaled lipid accumulation score,[2],1.25 (active)
Nc1ccc(C(=O)Nc2cccc(-c3nc(N4CCOCC4)c4oc5ncccc5c4n3)c2)cn1 [listing 1 of 3 here],scaled lipid accumulation score,[2],0.915 (active)
Nc1ccc(C(=O)Nc2cccc(-c3nc(N4CCOCC4)c4oc5ncccc5c4n3)c2)cn1 [listing 2 of 3 here],scaled lipid accumulation score,[2],0.995 (active)
CC(C)(O)c1cc2nc(-c3cnc(N)nc3)nc(N3CCOCC3)c2s1,scaled lipid accumulation score,[5],≤ -0.005
same,scaled lipid accumulation score,[6],≤ -0.005
same,scaled lipid accumulation score,[2],0.006
Oc1cccc(-c2nc(N3CCOCC3)c3oc4ncccc4c3n2)c1 [listing 1 of 2 here],scaled lipid accumulation score,[4],0.118
same,scaled lipid accumulation score,[5],0.051 and ≤ -0.005
same,scaled lipid accumulation score,[1],≤ 0
same,scaled lipid accumulation score,[6],≤ -0.009 and ≤ -0.005
same,scaled lipid accumulation score,[3],0.203 and 0.016
same,scaled lipid accumulation score,[2],0.796 and 0.279
COc1ccc(-c2nc(N3CCOCC3)c3sc(CN(C)c4ncc(C(=O)NO)cn4)cc3n2)cn1,scaled lipid accumulation score,[4],0.745
same,scaled lipid accumulation score,[5],0.648
same,scaled lipid accumulation score,[6],0.67
same,scaled lipid accumulation score,[3],0.439
same,scaled lipid accumulation score,[2],0.447 and 0.588
Oc1cccc(-c2nc(N3CCOCC3)c3sccc3n2)c1 [PI3-Kinase .alpha. Inhibitor 2],scaled lipid accumulation score,[1],≤ 0
O=c1cc(N2CCOCC2)oc2c1ccc1ccccc12 [DNA-PK Inhibitor II],scaled lipid accumulation score,[3],≤ 0
Cc1c(CN2CCN(C(=O)[C@H](C)O)CC2)sc2c(N3CCOCC3)nc(-c3cnc(N)nc3)nc12,scaled lipid accumulation score,[4],0.079
same,scaled lipid accumulation score,[5],≤ -0.015
same,scaled lipid accumulation score,[6],≤ -0.016
same,scaled lipid accumulation score,[3],≤ 0
same,scaled lipid accumulation score,[2],≤ 0 and ≤ -0.016
O=c1cc(N2CCOCC2)oc2c1ccc1ccccc12,scaled lipid accumulation score,[4],≤ 0
same,scaled lipid accumulation score,[5],≤ 0
same,scaled lipid accumulation score,[6],≤ 0
same,scaled lipid accumulation score,[2],≤ 0 and 0.033
Nc1ccc(C(=O)Nc2cccc(-c3nc(N4CCOCC4)c4oc5ncccc5c4n3)c2)cn1 [listing 3 of 3 here],scaled lipid accumulation score,[4],≤ -0.009
same,scaled lipid accumulation score,[5],0.031 and ≤ -0.005
same,scaled lipid accumulation score,[6],0.229
same,scaled lipid accumulation score,[3],0.647
Oc1cccc(-c2nc(N3CCOCC3)c3oc4ncccc4c3n2)c1 [listing 2 of 2 here],scaled lipid accumulation score,[2],0.923 (active)
CC(Cc1ccc(O)c(O)c1)C(C)Cc1ccc(O)c(O)c1 (stereo not drawn) [Nordihydroguaiaretic Acid],scaled lipid accumulation score,[1],0.042
COc1ccc(-n2c(C)c([N+](=O)[O-])c3ccc(O)cc32)cc1,scaled lipid accumulation score,[3],0.252
same,scaled lipid accumulation score,[2],0.703
O/N=C/c1ccc(-c2ccc(O)c(F)c2)c(Cl)c1O,scaled lipid accumulation score,[2],0.02
COc1ccc([C@H]2CNC(=O)C2)cc1OC1CCCC1 [(S)-(+)-Rolipram],scaled lipid accumulation score,[2],≤ -0.006
C[C@H](N)C(=O)CCCCCC(=O)O [KAPA (hydrochloride)],scaled lipid accumulation score,[1],0.007
O=C1[C@H](Cc2ccc(O)cc2)N2C(=O)CCN(C(=O)NCc3ccccc3)[C@H]2CN1Cc1cccc2ccccc12,scaled lipid accumulation score,[3],≤ 0
same,scaled lipid accumulation score,[2],0.29
CC(=Cc1ccc(C(=O)O)cc1)c1ccc2c(c1)C(C)(C)CCC2(C)C,scaled lipid accumulation score,[1],≤ -0.021
same,scaled lipid accumulation score,[2],≤ 0
CC(=Cc1ccc(C(=O)O)cc1)c1ccc2c(c1)C(C)(C)CCC2(C)C [TTNPB (Arotinoid Acid)],scaled lipid accumulation score,[3],≤ 0
same,scaled lipid accumulation score,[2],≤ -0.001
CCCCCCCCCC(=O)N[C@@H](Cc1c[nH]c2ccccc12)C(=O)N[C@@H](CC(N)=O)C(=O)N[C@@H](CC(=O)O)C(=O)N[C@@H]1C(=O)NCC(=O)N[C@@H](CCCN)C(=O)N[C@@H](CC(=O)O)C(=O)N[C@H](C)C(=O)N[C@@H](CC(=O)O)C(=O)NCC(=O)N[C@H](CO)C(=O)N[C@@H]([C@H](C)CC(=O)O)C(=O)N[C@@H](CC(=O)c2ccccc2N)C(=O)O[C@@H]1C [DAPTOMYCIN (5 millimolar/DMSO)],scaled lipid accumulation score,[2],≤ 0
CC(C)c1nn(-c2c(Cl)cccc2Cl)c2nc(Cc3ccc(OCCO)cc3)[nH]c(=O)c12,scaled lipid accumulation score,[4],0.074
same,scaled lipid accumulation score,[5],0.071
same,scaled lipid accumulation score,[6],0.275
same,scaled lipid accumulation score,[2],0.136
O=[N+]([O-])c1ccccc1S(=O)(=O)NCC1CCC(CNCC2CCc3ccccc3C2)CC1 (stereo not drawn) [NTNCB hydrochloride],scaled lipid accumulation score,[2],0.622
NC(=O)N/N=C/c1ccc(Oc2ccc(F)cc2)cc1,scaled lipid accumulation score,[2],0.015
C#C[C@]1(O)CC[C@H]2[C@@H]3CCC4=Cc5oncc5C[C@]4(C)[C@H]3CC[C@@]21C [Danazol],scaled lipid accumulation score,,0.447
same,scaled lipid accumulation score,library stock concentration: 5.9 mM,0.204 and 0.103
same,scaled lipid accumulation score,[2],≤ 0
C#C[C@]1(O)CC[C@H]2[C@@H]3CCC4=Cc5oncc5C[C@]4(C)[C@H]3CC[C@@]21C,scaled lipid accumulation score,[2],0.336
C#C[C@]1(O)CC[C@H]2[C@@H]3CCc4cc(O)ccc4[C@H]3CC[C@@]21C,scaled lipid accumulation score,[2],0.186
C#C[C@]1(O)CC[C@H]2[C@@H]3CCc4cc(O)ccc4[C@H]3CC[C@@]21C [Ethinyl Estradiol],scaled lipid accumulation score,[3],≤ 0
same,scaled lipid accumulation score,[2],0.277
C#C[C@]1(O)CC[C@H]2[C@@H]3CCc4cc(O)ccc4[C@H]3CC[C@@]21C [Ethinyl estradiol],scaled lipid accumulation score,library stock concentration: 6.7 mM,0.516
same,scaled lipid accumulation score,[2],≤ 0
C#C[C@]1(O)CC[C@H]2[C@@H]3CCC4=Cc5oncc5CC4(C)[C@H]3CCC21C (stereo partly drawn) [Danazol],scaled lipid accumulation score,[2],0.915 (active)
CC(C)NCCN(C(C)C)S(=O)(=O)c1ccc(Cl)cc1Cl,scaled lipid accumulation score,[2],0.722
CCc1oc2ccccc2c1C(=O)c1cc(Br)c(O)c(Br)c1 [Benzbromarone],scaled lipid accumulation score,,0.013
same,scaled lipid accumulation score,[3],≤ 0
same,scaled lipid accumulation score,library stock concentration: 4.7 mM,≤ 0
same,scaled lipid accumulation score,[2],≤ -0.001
CCCCc1cc2ccccc2c(OCCN(C)C)n1 [Dimethisoquin hydrochloride],scaled lipid accumulation score,,0.71
CCCCc1oc2ccccc2c1C(=O)c1cc(I)c(OCCN(CC)CC)c(I)c1,scaled lipid accumulation score,library stock concentration: 7.3 mM,0.281
same,scaled lipid accumulation score,library stock concentration: 9.5 mM,1.34 (active)
CCCCc1oc2ccccc2c1C(=O)c1cc(I)c(OCCN(CC)CC)c(I)c1 [Amiodarone hydrochloride],scaled lipid accumulation score,,0.445
same,scaled lipid accumulation score,library stock concentration: 2.9 mM,0.417
CCCCc1oc2ccccc2c1C(=O)c1cc(I)c(OCCN(CC)CC)c(I)c1 [Amiodarone],scaled lipid accumulation score,library stock concentration: 3.1 mM,0.438
CCCCc1oc2ccc(NS(C)(=O)=O)cc2c1C(=O)c1ccc(OCCCN(CCCC)CCCC)cc1 [Dronedarone HCl],scaled lipid accumulation score,[3],0.642
same,scaled lipid accumulation score,[2],0.263
CCc1oc2ccccc2c1C(=O)c1cc(Br)c(O)c(Br)c1,scaled lipid accumulation score,[2],≤ 0
CCCCc1oc2ccccc2c1C(=O)c1cc(I)c(OCCN(CC)CC)c(I)c1.Cl [Amiodarone hydrochloride],scaled lipid accumulation score,[2],1.04 (active)
CCCCc1oc2ccccc2c1C(=O)c1cc(I)c(OCCN(CC)CC)c(I)c1.Cl [Amiodarone HCl],scaled lipid accumulation score,[2],1.27 (active)
CCCCc1oc2ccccc2c1C(=O)c1cc(I)c(OCCN(CC)CC)c(I)c1 [Amiodarone HCl],scaled lipid accumulation score,[3],0.394
NC(=O)c1cc[n+](CC2=C(C(=O)O)N3C(=O)[C@@H](NC(=O)C(c4ccccc4)S(=O)(=O)[O-])[C@H]3SC2)cc1 (stereo partly drawn) [Cefsulodin sodium salt hydrate],scaled lipid accumulation score,[2],0.04
NC(=O)c1ccc2nc(-c3ccc(Oc4ccc(Cl)cc4)cc3)[nH]c2c1 [Chk2 Inhibitor II],scaled lipid accumulation score,[3],≤ 0
